# Results reported in PubChem BioAssay (NCATS).
# Several values for one entry are separate records, joined by “and”; a condition that tells them apart may be missing. Identical values can stand only once. Records with an inconclusive call do not appear. A number with no mark means an inactive call. Activity calls are given as the source filed them. Calls follow the shape of the dose curve; as a rule, active = well fitted inhibition curve with a large enough effect; inconclusive = small, poorly fitted or top-dose-only effect; inactive = flat fitted curve, though single readings scatter.
# Assays:
# [1] = test system: HaCat; test: Cytotoxic Profiling of Annotated Libraries Using Quantitative High-Throughput Screening (AID 1296008); details: Five cell lines viability, CellTiter-Glo ATP luminescence, 48-72 h; max response: hits give low values; also: potency is read from the fitted curve at half-maximal effect; as to max response: % is scaled to controls: 0 for no effect and ±100 for the full control effect
# Procedure, shortened: (§1)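 Compounds were pin-transferred onto cells and incubated 48 or 72 hr at 37 degree Celsius, 95% humidity. CellTiter-Glo was added, plates sat 10 min at room temperature, then ATP-coupled luminescence was imaged as the viability read-out.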
# [2] = test system: KB-3-1; test: as above; details: Five cell lines viability, CellTiter-Glo ATP luminescence, 48-72 h; max response: hits give low values
# Procedure, shortened: as §1
# [3] = test system: W2; test: qHTS profiling for inhibitors of Plasmodium falciparum proliferation (AID 504749); also: potency is read from the fitted curve at half-maximal effect; details: P. falciparum in erythrocytes, SYBR Green DNA, 72 h; series mostly up to 28.7 µM
# Procedure, shortened: (§2)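 P. falciparum-infected erythrocytes (0.3% parasitemia, 2.5% hematocrit final) were exposed to compounds for 72 h at 37 C in 5% CO2, then lysed with SYBR Green buffer overnight at room temperature; parasite DNA fluorescence was normalized to artemisinin and DMSO controls.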
# [4] = test system: CRL-7250; test: Cytotoxic Profiling of Annotated Libraries Using Quantitative High-Throughput Screening (AID 1296008); details: Five cell lines viability, CellTiter-Glo ATP luminescence, 48-72 h; max response: hits give low values; also: potency is read from the fitted curve at half-maximal effect; as to max response: % is scaled to controls: 0 for no effect and ±100 for the full control effect
# Procedure, shortened: as §1
# [5] = test system: NIH3T3; test: as above; details: Five cell lines viability, CellTiter-Glo ATP luminescence, 48-72 h; max response: hits give low values
# Procedure, shortened: as §1
# [6] = test system: HACAT; test: qHTS assay to identify novel small-molecules to repurpose for Merkel cell carcinoma treatment (AID 1296009); details: MCC and control cell lines, CellTiter-Glo viability, 72 h; at 44.8 µM (top of the series) unless noted
# Procedure, shortened: (§3)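 Cells exposed to NPC (8-point) and MIPE (11-point) compound dilutions for 72 hr at 37 degree celsius; viability read by CellTiter-Glo luminescence, normalized to no-cell and DMSO in-plate controls.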
# [7] = test system: TAB165; test: qHTS profiling for inhibitors of Plasmodium falciparum proliferation (AID 504749); also: potency is read from the fitted curve at half-maximal effect; details: P. falciparum in erythrocytes, SYBR Green DNA, 72 h; series mostly up to 28.7 µM
# Procedure, shortened: as §2
# [8] = test system: HEK293; test: Cytotoxic Profiling of Annotated Libraries Using Quantitative High-Throughput Screening (AID 1296008); details: Five cell lines viability, CellTiter-Glo ATP luminescence, 48-72 h; max response: hits give low values; also: potency is read from the fitted curve at half-maximal effect; as to max response: % is scaled to controls: 0 for no effect and ±100 for the full control effect
# Procedure, shortened: as §1
# [9] = test system: HEK293T; test: qHTS assay to identify novel small-molecules to repurpose for Merkel cell carcinoma treatment (AID 1296009); details: MCC and control cell lines, CellTiter-Glo viability, 72 h; at 44.8 µM (top of the series)
# Procedure, shortened: as §3
# [10] = test system: CRL-7250; test: as above; details: MCC and control cell lines, CellTiter-Glo viability, 72 h; at 44.8 µM (top of the series) unless noted
# Procedure, shortened: as §3
# Also: nearly all actives have a fitted effect of over 60% in size.
smiles,measurement,setting,value
CN1C(=O)CN=C(c2ccccc2)c2cc(Cl)ccc21,max response,[1],-27.5%
same,max response,[2],-19.7%
CCN(CC)CCOC(=O)C(C)(c1ccccc1)c1ccccc1,Potency,[3],1.35 µM (active)
same,max response,[4],-0.0825%
same,outcome,[1],inactive
same,max response,[2],-6.01%
same,max response,[5],1.33%
same,outcome,[6],inactive
Clc1ccc(C(OCCN2CCCCC2)c2ccccc2)cc1 (configuration not stated),max response,[1],-5.7%
same,max response,[2],-23.9%
CC(=O)OC1(c2ccccc2)CCN(CCc2ccccc2)CC1,max response,[1],-10.1%
same,max response,[2],-24%
same,max response,[5],-21.5%
O=C(CCCN1CCC(n2c(=O)[nH]c3ccccc32)CC1)c1ccc(F)cc1,Potency,[7],1 µM (active)
same,Potency,[3],0.642 µM (active)
same,max response,[4],-0.196%
same,outcome,[1],inactive
same,max response,[2],-5.74%
same,max response,[5],0.676%
same,outcome,[6],inactive
CC(CC(C#N)(c1ccccc1)c1ccccc1)N(C)C (configuration not stated),Potency,[8],24.3 µM (active)
same,max response,[1],-5.96%
same,max response,[2],-8.06%
same,max response,[5],-12.2%
CN1CCC(N(Cc2ccccc2)c2ccccc2)CC1,max response,[4],-21.6%
same,outcome,[1],inactive
same,max response,[5],-20.5%
same,outcome,[6],inactive
COc1ccc2c(C(=O)c3ccc(Cl)cc3)c(C)n(CC(=O)O)c2c1,max response,[4],-9.6%
same,outcome,[2],inactive
same,max response,[5],-34.1%
NC1(c2ccccc2)CCCCC1,Potency,[8],38.2 µM (active)
same,max response,[1],1.23%
same,max response,[2],1.89%
same,max response,[5],-27.2%
CC1COC2(c3ccccc3Cl)c3cc(Cl)ccc3NC(=O)CN12 (configuration not stated),max response,[4],-0.632%
same,outcome,[1],inactive
same,max response,[5],2.64%
same,outcome,[6],inactive
C#C[C@]1(O)C=C[C@H]2[C@@H]3CCC4=CC(=O)CC[C@@H]4[C@H]3CC[C@@]21CC,max response,[4],0.605%
same,outcome,[1],inactive
same,max response,[2],-9.68%
same,outcome,[6],inactive
CC(C)=C[C@@H]1[C@@H](C(=O)OCc2coc(Cc3ccccc3)c2)C1(C)C,max response,[4],2.34%
same,outcome,[1],inactive
same,max response,[2],6.83%
same,max response,[5],-1.15%
same,outcome,[6],inactive
C[N+]1(CCC(C(N)=O)(c2ccccc2)c2ccccc2)CCCCC1,Potency,[7],inactive
same,Potency,[3],inactive
same,outcome,[8],inactive
same,max response,[1],-10.3%
same,max response,[2],6.68%
same,outcome,[5],inactive
same,outcome,[9],inactive
CC[C@H]1C[C@H]2[C@@H]3CCC4=CC(=O)CC[C@@H]4[C@H]3CC[C@]2(C)[C@H]1O,max response,[4],-11.6%
same,max response,[1],2.56%
same,outcome,[2],inactive
same,max response,[5],-0.575%
Oc1ccc2[nH]cc(CCCCN3CC=C(c4ccccc4)CC3)c2c1,Potency,[7],11.2 µM (active)
same,Potency,[3],5.36 µM (active)
same,max response,[4],4.19%
same,outcome,[1],inactive
same,max response,[2],7.3%
same,outcome,[6],inactive
O=C(NC(=O)c1c(F)cccc1F)Nc1cc(Cl)c(OC(F)(F)C(F)C(F)(F)F)cc1Cl (configuration not stated),outcome,[4],inactive
same,outcome,[1],inactive
same,max response,[2],8.21%
same,max response,[5],-16.1%
same,outcome,[10],inactive
same,outcome,[6],inactive
CC[C@H]1C[C@@H]2C[C@H]3c4[nH]c5ccc(OC)cc5c4CCN(C2)[C@@H]13,max response,[4],1.28%
same,max response,[1],-4.77%
same,max response,[2],-8.79%
same,max response,[5],-11.9%
Clc1ccc(CO/N=C(\Cn2ccnc2)c2ccc(Cl)cc2Cl)c(Cl)c1,Potency,[7],1.41 µM (active)
same,Potency,[3],1.69 µM (active)
same,max response,[4],-2.86%
same,max response,[2],0.479%
CCN(CC)Cc1nccn1-c1ccc([N+](=O)[O-])cc1C(=O)c1ccccc1Cl,max response,[4],-12.2%
same,outcome,[1],inactive
same,max response,[2],-4.42%
same,max response,[5],-7.47%
same,outcome,[6],inactive
COc1ccc2c3c1O[C@H]1[C@@H](O)C=C[C@H]4[C@@H](C2)N(C)CC[C@@]341,Potency,[8],33.7 µM (active)
same,max response,[2],-15%
CC(C)(C)OC(=O)c1ncn2c1[C@@H]1CCCN1C(=O)c1c(Br)cccc1-2,Potency,[7],inactive
same,outcome,[4],inactive
same,max response,[1],3.04%
same,max response,[2],-1.12%
same,outcome,[5],inactive
same,outcome,[10],inactive
OC(c1ccccc1)(c1ccccc1)C1CCNCC1,Potency,[7],inactive
same,Potency,[3],inactive
same,max response,[4],4.48%
same,max response,[1],-12.8%
same,max response,[2],-11.7%
same,max response,[5],-1.52%
COc1cc(CC(C)N)c(OC)cc1Br (configuration not stated),Potency,[8],14.2 µM (active)
same,max response,[1],-6.81%
same,max response,[2],-7.67% and -13.5%
C=CCOC(Cn1ccnc1)c1ccc(Cl)cc1Cl (configuration not stated),Potency,[7],3.16 µM (active)
same,Potency,[3],4.26 µM (active)
same,max response,[4],-16.8%
same,outcome,[1],inactive
same,max response,[2],2.22%
same,max response,[5],-13%
same,outcome,[6],inactive
Cc1nnc2n1-c1sc(CCc3ccc(CC(C)C)cc3)cc1C(c1ccccc1Cl)=NC2C (configuration not stated),Potency,[8],7.5 µM (active)
CC#C[C@]1(O)CC[C@H]2[C@@H]3C[C@H](C)C4=CC(=O)CC[C@]4(C)[C@H]3CC[C@@]21C,Potency,[8],23.7 µM (active)
same,outcome,[1],inactive
same,outcome,[6],inactive
Cc1c(Cl)c(=O)oc2cc(OP(=O)(OCCCl)OCCCl)ccc12,Potency,[7],7.08 µM (active)
CCC(=O)O[C@H]1CC[C@H]2[C@@H]3CCC4=CC(=O)CC[C@]4(C)[C@H]3CC[C@]12C,Potency,[7],inactive
CC(C)(O)C(Cl)(Cl)Cl,Potency,[7],1.78 µM (active)
same,Potency,[3],1.51 µM (active)
same,outcome,[6],inactive
